Test [1] in a line: viability loss in pontine glioma line – cell-based, SU-DIPG-XXV, MIPE5.0, CellTiter-Glo, qHTS, dose response (AID 1347065; cut-off not given, nearly all actives have AC50 up to about 26 µM;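 note: cells exposed to compound for 48 hours before ATP readout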). As to conditions: CellTiter-Glo ATP luminescence.
A short description of test [2]: growth inhibition of DIPG cells – cell-based, MIPE4.0 library, CellTiter-Glo luminescence, qHTS (AID 1347066; cut-off not given, nearly all actives have AC50 up to about 30 µM;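 note: cells exposed to compound for 48 hours before readout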). The settings on record: SU-DIPG-VI viability, CellTiter-Glo ATP luminescence.
Test [3] can be described thus: MELAS cybrid and Rieske KO viability enhancers – cell-based, MELAS cybrids, Rieske KO mouse fibroblasts, CellTiter-Glo, primary screen (AID 1508586).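 Note: z relative to plate mean and SD of compound and empty wells.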 The settings on record: low glucose.
Test [4] is described as follows: growth inhibition of DIPG cells – cell-based, MIPE5.0 library, qHTS (AID 1347068; cut-off not given, nearly all actives have IC50 up to about 30 µM;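 for IC50: cells exposed to compound for 48 hours before viability readout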). The settings on record: SU-DIPG-XXV viability.
Test [5] in a line: blockers of cellular phospholipid synthesis – cell-based, LOPAC library, screen 4, primary screen (AID 1347384; call rule not given here). The settings on record: animal cells, phospholipid biosynthesis inhibition screen; at 10 µM.
Test [6] is described as follows: viability loss with induced miR-34 in A549 – imaging, A549 dox-inducible miR-34, nuclei and caspase counts, primary screen (AID 1347080;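 active = compounds whose cell count with miR-34 switched on is under 0.7 times the count with it off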). As to conditions: A549 miR-34 inducible, Hoechst nuclei count, 48 h.
The nature of test [7]: JHH-DIPG-1 glioma cell viability, MIPE5.0 library, CellTiter-Glo luminescence, qHTS (AID 1347067; cut-off not given, nearly all actives have AC50 up to about 26 µM;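 note: cells exposed to compound for 48 hours before readout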). The settings on record: JHH-DIPG-1 glioma viability, CellTiter-Glo ATP luminescence.
Test [8] is described as follows: chitosan synthesis blockers in C. neoformans – flow cytometry, Cibacron Brilliant Red staining (AID 1347148; call rule not given here;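 note: compound exposure lasted three days at 37 degrees C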). The settings on record: Cryptococcus neoformans chitosan, stronger effect = lower value; at 10 µM unless noted.
The mark [9] stands for this setting: MELAS cybrid survival, CellTiter-Glo 48 h, stronger effect = higher value.
The mark [10] stands for this setting: Rieske KO mouse fibroblast survival, CellTiter-Glo 72 h.
Where [11] appears, read: stronger effect = lower value, cell number ratio, induced over uninduced.
Where [12] appears, read: measured here: relative caspase fold change +Dox/-Dox.
Setting [13] is: measured here: total cells with miR-34 induction, stronger effect = lower value.
Where [14] appears, read: measured here: total cells without miR-34 induction.

“And” between values parts separate entries of the source, which are not always exact repeats. Identical values can stand only once. Results filed as inconclusive are left out. The source made the active and inactive calls.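 Rule for the calls, unless noted: active = mean z-score across replicates of 1.96 or higher in either the MELAS or the Rieske mutant cell line; inactive = the rest.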

Take `C#C[C@]1(O)CC[C@H]2[C@@H]3CCc4cc(O)ccc4[C@H]3CC[C@@]21C`: in test [1], the AC50 was 13.2 µM (active). The molecule was classed as inactive in test [2]. In addition, the z-score was 1.16 (inactive) in test [3] (setting [9]) and 0.428 in test [3] (setting [10]).
On to `CN(CCOc1ccc(NS(C)(=O)=O)cc1)CCc1ccc(NS(C)(=O)=O)cc1`, for which the outcome in test [1], in test [2], in test [4] and in test [5] was inactive. The z-score is -0.0974 (inactive) and 0.133 (inactive) and -0.631 (inactive) in test [3] (setting [9]); -0.727 and -0.208 and -0.315 in test [3] (setting [10]).
On to `CCOc1cc(N)c(Cl)cc1C(=O)NCC1CN(Cc2ccc(F)cc2)CCO1` (stereo unspecified), for which the result in test [1], in test [2] and in test [4] was inactive. For the same molecule, the fold change in test [6] (setting [11]) is 0.847 (inactive) and 0.952 (inactive); in test [6] (setting [12]), 1.51 and 0.602. Further, the cell count is 7930 and 7020 in test [6] (setting [13]); 9370 and 7370 in test [6] (setting [14]). In addition, the z-score in test [3] (setting [9]) is -0.303 (inactive); in test [3] (setting [10]) it was -0.205.
With `Cc1cn[nH]c1`, the result in test [1], in test [7], in test [4] and in test [5] was inactive. Besides, the fold change in test [6] (setting [11]) is 0.994 (inactive) and 0.902 (inactive); in test [6] (setting [12]), 0.844 and 2.49. For the same molecule, the cell count is 10200 and 12000 in test [6] (setting [13]); 10200 and 13300 in test [6] (setting [14]). Further, the z-score in test [3] (setting [9]) is 0.667 (inactive); in test [3] (setting [10]), 0.0381.
Take `COC(=O)Nc1nc2ccc(Sc3ccccc3)cc2[nH]1`: in test [1], the half-maximal activity concentration (AC50) is 0.742 µM (active). The molecule was called inactive in test [2] and in test [4]. Also, the z-score in test [3] (setting [9]) was 1.35 (inactive) and -2.36 (inactive) and -2.06 (inactive); in test [3] (setting [10]), -0.0455 and -0.127 and 1.14.
Turning to `CCCN(CCC)C(=O)C(CCC(=O)O)NC(=O)c1ccccc1` (stereo unspecified), the outcome in test [1], in test [7], in test [4] and in test [5] was inactive. The fold change in test [6] (setting [11]) is 1.06 (inactive) and 0.936 (inactive) and 0.845 (inactive); in test [6] (setting [12]), 0.941 and 0.892 and 4.08. Moreover, the cell count in test [6] (setting [13]) is 10500 and 8340 and 11300; in test [6] (setting [14]), 9940 and 8900 and 13400. For the same molecule, the z-score was -1.04 (inactive) in test [3] (setting [9]) and -0.386 in test [3] (setting [10]).
Take `CCN(CC)CCOc1ccc(/C(=C(\Cl)c2ccccc2)c2ccccc2)cc1`: in test [1], the concentration at half-maximal activity (AC50) is 13.2 µM (active). Besides, the molecule was called inactive in test [2] and in test [4]. Also, the fold change in test [6] (setting [11]) is 0.868 (inactive); in test [6] (setting [12]) it was 0.906. Moreover, the cell count in test [6] (setting [13]) came to 10700; in test [6] (setting [14]) it was 12300.
In the case of `Cc1[nH]c(=O)c(C#N)cc1-c1ccncc1`, the call in test [1], in test [7], in test [4] and in test [5] was inactive. Moreover, the fold fluorescence in test [8] was 6.33 [at 236.7 µM] (inactive). Further, the z-score was -0.327 (inactive) and 0.548 (inactive) and 0.108 (inactive) in test [3] (setting [9]); 0.87 and -0.397 and -0.212 in test [3] (setting [10]).
Consider `C1CCC(C(CC2CCCCN2)C2CCCCC2)CC1` (stereo unspecified), for which the AC50 in test [1] was 10.5 µM (active); in test [7], 8.33 µM (active). Besides, the fold change in test [6] (setting [11]) is 0.746 (inactive) and 0.859 (inactive); in test [6] (setting [12]), 0.891 and 3.18. In addition, the cell count was 5600 and 9890 in test [6] (setting [13]); 7500 and 11500 in test [6] (setting [14]). Moreover, the z-score in test [3] (setting [9]) was -1.07 (inactive); in test [3] (setting [10]) it was 0.712.
As for `CCCCc1ccc2nc(NC(=O)OC)[nH]c2c1`, the AC50 in test [1] is 0.118 µM (active); in test [7], 0.332 µM (active). Also, the fold change was 1.15 (inactive) in test [6] (setting [11]) and 0.509 in test [6] (setting [12]). In addition, the cell count is 1770 in test [6] (setting [13]) and 1530 in test [6] (setting [14]). Further, the z-score in test [3] (setting [9]) is -2.16 (inactive); in test [3] (setting [10]) it was 0.696.
Take `CC/C(=C(/CC)c1ccc(O)cc1)c1ccc(O)cc1`: the call in test [1] and in test [4] was inactive. The z-score in test [3] (setting [9]) was 0.343 (inactive) and 0.665 (inactive); in test [3] (setting [10]), -0.0589 and -0.544.
For the molecule `CC(C)COCC(CN(Cc1ccccc1)c1ccccc1)N1CCCC1` (stereo unspecified), the half-maximal activity concentration (AC50) in test [1] and in test [7] was 18.6 µM (active) throughout. Moreover, the IC50 in test [4] is 16.6 µM (active). The result in test [5] was inactive. The z-score in test [3] (setting [9]) was -1.13 (inactive) and -0.882 (inactive); in test [3] (setting [10]) it was -0.167 and 0.23.
For `CNC[C@H](O)c1ccc(O)c(O)c1`, the molecule was called inactive in test [2], in test [7], in test [4] and in test [5]. For the same molecule, the fold change was 0.963 (inactive) in test [6] (setting [11]) and 1.01 in test [6] (setting [12]). The cell count in test [6] (setting [13]) worked out at 10100; in test [6] (setting [14]) it was 10500.
`O=P(O)(O)C(O)(Cc1cccnc1)P(=O)(O)O`: the molecule was classed as inactive in test [2], in test [7] and in test [4]. For the same molecule, the fold change in test [6] (setting [11]) was 0.901 (inactive) and 0.801 (inactive); in test [6] (setting [12]), 4.65 and 1.35. Moreover, the cell count in test [6] (setting [13]) is 12400 and 8410; in test [6] (setting [14]), 13700 and 10500. Moreover, the z-score in test [3] (setting [9]) is 0.589 (inactive) and -0.187 (inactive); in test [3] (setting [10]) it was 0.376 and -0.746.

(Values after PubChem BioAssay.)
